Source: the supplement of paper PMC6555819

Each sequence was assayed on FXR:RXRa (NR concentration 270 nM, RXRa partner concentration 90 nM) (assay: PBM binding z-score (relative to random genomic background probes); higher = stronger binding; sequences stand for … in GC…GCGATTGACAGCGTAGAATGAAGG).
How it was run: (§1)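 Random background probes are the reference for binding z-scores. These scores derive from regression-normalized fluorescence on custom Agilent 4×180K protein-binding microarrays incubated 1 h with ligand-free nuclear receptor dimers. Binding was detected with antibodies against each partner (one per run).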
Work on TCATATAGGCAAAAGGTGAAAGTCGGTGTGGTAA yielded a PBM binding z-score of 1.44.
Work on ATATGTAGGTTAGCTGGGGTCATTCAGACTAGGC yielded a PBM binding z-score of 4.38.
In the case of GCAACGAGGGCAAAGTTGATAGCATCTGTCGACG, the PBM binding z-score is reported as 1.14.
Work on CCTTACGGGTCGCTCCAGGTTATAGCATCGGAGT yielded a PBM binding z-score of 1.38.
With ATGTCTAGGTAAGACTCAGTTCAGTGAAGAACGC the PBM binding z-score was -0.0311.
Work on GATTCAGGGTCAAGGCCAGAGTACGCGTATTGAT yielded a PBM binding z-score of 6.98.
CGTCAAAGCTCAAGGTAACGTAACAGAAAGCAGC showed a PBM binding z-score of -0.214.
For CCTATTAGTTGACCACAAGGGCAACCGAAGCTCG, the PBM binding z-score was 0.713.
ATATGTAGCTTAGCTGGGGTCATTCAGACTAGGC was tested, and the PBM binding z-score was 3.34.
Sequence CTACCAAGGTGAACAAGCTCGTTGATTACTATTC has a PBM binding z-score of 0.329.
Sequence CTCGAAAGGTCGTGCTCAGGTGACTATACCAAAC has a PBM binding z-score of 5.25.
With CGAACTAGGTCAAGAACAGTGAATCTCCGCACGC the PBM binding z-score was 2.92.
ACTATTAGGTGACTTAGGGCAACCGATACGACGC was tested, and the PBM binding z-score was 0.616.
In the case of TAGCCTAGGTCAAGGGCCAGTATACCACGCGAAC, the PBM binding z-score is reported as 4.16.
In the case of ACTTACGGGTCAACGAGGTTATTGCACGCGTATA, the PBM binding z-score is reported as 6.87.
With CGTCAAAGTTCAAGGTAACGTTACAGAAAGCAGC the PBM binding z-score was 6.48.
CAATCTAGGTCACCGGAAGGTCAAAGTCCGCATG gave a PBM binding z-score of 6.51.
CCGAGTGGGGCAAAGGTTACCATACTCAGTACGA showed a PBM binding z-score of 1.45.
AATAGAGGGTCACTAGGCCAGAGTAGGTACGAAT was tested, and the PBM binding z-score was 4.62.
ACCTCTAGGTAACCAAGTTCAGTGAATGCCGAAC showed a PBM binding z-score of 0.335.
For CGTCAAAGTTCAAGGTAACGTGACAGAAAGCAGC, the PBM binding z-score was 5.87.
With TCTCGGAGGACACGAAGGTCAGAGCTTTCCAGAG the PBM binding z-score was 1.16.
For CGAACTAGGTCACTGACAGGACAGTGAATAGTAA, the PBM binding z-score was 3.05.
CATACAGGGTCAGCTAGGCCCGAGTAGGGACGGC showed a PBM binding z-score of 4.65.
AGAATGAGGTTACCAAAGCTCAGGGAAACGCTTG showed a PBM binding z-score of 1.93.
In the case of ATCTCTAGGTAAAGTTCAGTGACAGATCGATAGA, the PBM binding z-score is reported as 1.17.
TCGGGTAGGTTACCAATGGGGCATTCAGCTTTCT gave a PBM binding z-score of 0.661.
TAGCCTAGGTCATTCAGGGGCCAGTAGAGAAAGC showed a PBM binding z-score of 4.49.
Sequence ATCGAAAGGTCTTGAGGTGAGTATACAGAAAGGC has a PBM binding z-score of 0.305.
AGGATGAGGTTAAGATCAGGGAAACAGAATACAT showed a PBM binding z-score of 2.5.
For CCTCGGAGGACAACAGGAGGGCAGAGCTGCCAGA, the PBM binding z-score was -0.363.
In the case of TCTGCTAGCTCAGTTGGTCAGCTAACGAGCTGCC, the PBM binding z-score is reported as -1.44.
For TCTAGTTGGTCAGAGGTCACACACTCGAAATGCG, the PBM binding z-score was 4.94.
GCATATAAGTAATACAAGGTGAAAGTCCGATTGT gave a PBM binding z-score of 0.578.
Work on TTAGCAAGGTGAAAGGTCGTTGATGCACGCCTTG yielded a PBM binding z-score of 3.42.
With AGCCAAAGTTCAGGACGAGGTAACGTAAAGCACG the PBM binding z-score was 4.33.
For AGAACGAGGGCATGCTGAGTTGATAGCAGAGTAG, the PBM binding z-score was 0.426.
ACTATTAATTGAGACGAGGGCAACCGATAGGTTG was tested, and the PBM binding z-score was 0.638.
Sequence CTCGAATGGTCGGTTGAGGTGAGTATACGGATAA has a PBM binding z-score of 0.27.
GCGACTGGGGCAAAGCAGGTTACCATAAGGTTGG showed a PBM binding z-score of 1.14.

Each sequence was assayed on LXRa:RXRa (NR concentration 270 nM, RXRa partner concentration 90 nM) in the same assay as above.
How it was run: as §1
TCATATAGGCAAAAGGTGAAAGTCGGTGTGGTAA was tested, and the PBM binding z-score was 1.54.
ATATGTAGGTTAGCTGGGGTCATTCAGACTAGGC showed a PBM binding z-score of 5.95.
For GCAACGAGGGCAAAGTTGATAGCATCTGTCGACG, the PBM binding z-score was 1.01.
CCTTACGGGTCGCTCCAGGTTATAGCATCGGAGT showed a PBM binding z-score of 2.13.
ATGTCTAGGTAAGACTCAGTTCAGTGAAGAACGC showed a PBM binding z-score of 0.274.
GATTCAGGGTCAAGGCCAGAGTACGCGTATTGAT was tested, and the PBM binding z-score was 5.3.
CGTCAAAGCTCAAGGTAACGTAACAGAAAGCAGC showed a PBM binding z-score of -0.485.
Work on CCTATTAGTTGACCACAAGGGCAACCGAAGCTCG yielded a PBM binding z-score of 0.65.
In the case of ATATGTAGCTTAGCTGGGGTCATTCAGACTAGGC, the PBM binding z-score is reported as 3.44.
With CTACCAAGGTGAACAAGCTCGTTGATTACTATTC the PBM binding z-score was 0.121.
CTCGAAAGGTCGTGCTCAGGTGACTATACCAAAC showed a PBM binding z-score of 3.88.
Work on CGAACTAGGTCAAGAACAGTGAATCTCCGCACGC yielded a PBM binding z-score of 1.9.
ACTATTAGGTGACTTAGGGCAACCGATACGACGC gave a PBM binding z-score of 0.424.
For TAGCCTAGGTCAAGGGCCAGTATACCACGCGAAC, the PBM binding z-score was 3.02.
ACTTACGGGTCAACGAGGTTATTGCACGCGTATA showed a PBM binding z-score of 5.03.
Sequence CGTCAAAGTTCAAGGTAACGTTACAGAAAGCAGC has a PBM binding z-score of 5.5.
Sequence CAATCTAGGTCACCGGAAGGTCAAAGTCCGCATG has a PBM binding z-score of 6.15.
CCGAGTGGGGCAAAGGTTACCATACTCAGTACGA gave a PBM binding z-score of 1.82.
AATAGAGGGTCACTAGGCCAGAGTAGGTACGAAT was tested, and the PBM binding z-score was 3.5.
ACCTCTAGGTAACCAAGTTCAGTGAATGCCGAAC showed a PBM binding z-score of 0.537.
For CGTCAAAGTTCAAGGTAACGTGACAGAAAGCAGC, the PBM binding z-score was 5.39.
Sequence TCTCGGAGGACACGAAGGTCAGAGCTTTCCAGAG has a PBM binding z-score of 1.13.
CGAACTAGGTCACTGACAGGACAGTGAATAGTAA gave a PBM binding z-score of 2.26.
CATACAGGGTCAGCTAGGCCCGAGTAGGGACGGC showed a PBM binding z-score of 3.
For AGAATGAGGTTACCAAAGCTCAGGGAAACGCTTG, the PBM binding z-score was 3.99.
ATCTCTAGGTAAAGTTCAGTGACAGATCGATAGA showed a PBM binding z-score of 2.06.
Sequence TCGGGTAGGTTACCAATGGGGCATTCAGCTTTCT has a PBM binding z-score of 1.91.
With TAGCCTAGGTCATTCAGGGGCCAGTAGAGAAAGC the PBM binding z-score was 3.73.
With ATCGAAAGGTCTTGAGGTGAGTATACAGAAAGGC the PBM binding z-score was 0.206.
For AGGATGAGGTTAAGATCAGGGAAACAGAATACAT, the PBM binding z-score was 2.06.
Sequence CCTCGGAGGACAACAGGAGGGCAGAGCTGCCAGA has a PBM binding z-score of -0.203.
Sequence TCTGCTAGCTCAGTTGGTCAGCTAACGAGCTGCC has a PBM binding z-score of -1.29.
TCTAGTTGGTCAGAGGTCACACACTCGAAATGCG showed a PBM binding z-score of 4.85.
For GCATATAAGTAATACAAGGTGAAAGTCCGATTGT, the PBM binding z-score was 0.301.
Sequence TTAGCAAGGTGAAAGGTCGTTGATGCACGCCTTG has a PBM binding z-score of 2.78.
With AGCCAAAGTTCAGGACGAGGTAACGTAAAGCACG the PBM binding z-score was 3.71.
AGAACGAGGGCATGCTGAGTTGATAGCAGAGTAG showed a PBM binding z-score of 0.131.
For ACTATTAATTGAGACGAGGGCAACCGATAGGTTG, the PBM binding z-score was 0.579.
CTCGAATGGTCGGTTGAGGTGAGTATACGGATAA showed a PBM binding z-score of -0.395.
GCGACTGGGGCAAAGCAGGTTACCATAAGGTTGG was tested, and the PBM binding z-score was 0.088.
